Where “and” joins values, the source holds several entries; their conditions need not be identical. Equal entries are not always repeated. A number with no mark means an inactive call. Results filed as inconclusive are left out. Where a call stands in place of a potency, no number is given. Calls of active or inactive are those of the source. Unless noted, calls come from the whole dose curve; as a rule, active = well fitted curve in the direction sought with a large enough effect in the repeat runs; inconclusive = weak or mixed curves; inactive = no such curve, though single readings can be large; an effect the other way counts as inactive or inconclusive.
Legend:
[1] = qHTS assay for small molecule agonists of the p53 signaling pathway (AID 651631; calls by dose curve; note: potency is the fitted concentration of half-maximal effect; nearly all actives have a fitted effect of over 15% in size)
Method in brief: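 HCT-116 cells carrying a beta-lactamase reporter under p53 response elements were dosed with compound for 16 h at 37 °C. LiveBLAzer B/G FRET substrate was then added for 2 h at room temperature, and fluorescence intensity was read to detect pathway agonism.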

[2] = qHTS assay for small molecules that induce genotoxicity in human embryonic kidney cells expressing luciferase-tagged ATAD5 (AID 651632); note: nearly all actives have a fitted effect of over 15% in size
Method in brief: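 Cells were seeded at 2,000 per well, dosed with compound, and incubated 16 hr at 37C in 5% CO2. Luciferase activity was then quantified after a 30 min room-temperature incubation with Amplite.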

[3] = qHTS assay for small molecule agonists of the p53 signaling pathway - cell viability (AID 651633; calls by dose curve; note: nearly all actives have a fitted effect of over 30% in size; note: potency is the fitted concentration of half-maximal effect)
Method in brief: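 Viability counter-read: CellTiter-Glo luminescence (30 min, room temperature) in the same p53RE-bla plates. These plates had been exposed to compounds for 16 h at 37 C.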

[4] = qHTS assay for small molecule disruptors of the mitochondrial membrane potential - cell viability (AID 720634; calls by dose curve; note: nearly all actives have a fitted effect of over 20% in size; note: potency is the fitted concentration of half-maximal effect)
Method in brief: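 Cytotoxicity was measured by ATP quantitation in HepG2 wells that had first been treated with compound for 1 hr and stained with m-MPI dye; CellTiter-Glo incubation was 30 min at room temperature.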

[5] = qHTS assay to test for compound auto fluorescence at 590 nm (red) in HepG2 cells (AID 720674)
Method in brief: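 Red autofluorescence (Ex/Em 540/590 nm, Rose Bengal sodium equivalents) was measured in HepG2 cells, 2,000 per well in MEM plus 10% FBS, plated overnight at 37 C. Readings were taken 1 hr after adding 23 nL compound or DMSO, at 37 C and 5% CO2.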

[6] = qHTS assay to test for compound auto fluorescence at 535 nm (green) in HepG2 cells (AID 720675)
[7] = qHTS assay to test for compound auto fluorescence at 460 nm (blue) in HEK293 cells (AID 720678); note: potency is the fitted concentration of half-maximal effect
Method in brief: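 Intrinsic compound fluorescence is recorded in live HEK293 cultures after overnight incubation at 37C, 5% CO2, using excitation 405 nm and emission 460 nm. Values are referenced to triamterene.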

[8] = qHTS assay to test for compound auto fluorescence at 535 nm (green) in HEK293 cells (AID 720680)
[9] = qHTS assay to test for compound auto fluorescence at 460 nm (blue) in HEK293 cell free culture (AID 720681); note: potency is the fitted concentration of half-maximal effect
Method in brief: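 Blue fluorescence (Ex 405/Em 460 nm, triamterene-equivalent) was read immediately after pin transfer of compound or DMSO into medium (DMEM, 10% FBS) without cells.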

[10] = qHTS assay to test for compound auto fluorescence at 535 nm (green) in HEK293 cell free culture (AID 720682)
Method in brief: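 Green-label autofluorescence (485 nm excitation, 535 nm emission) measured on compound added to cell-free culture medium (DMEM, 10% FBS). Output is expressed relative to fluorescein.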

[11] = qHTS assay to test for compound auto fluorescence at 590 nm (red) in HEK293 cell free culture (AID 720683)
Method in brief: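 Red-channel autofluorescence of compounds in culture medium (DMEM, 10% FBS), no cells, measured at 540/590 nm. Rose Bengal sodium is the reference fluorophore for equivalence.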

[12] = qHTS assay to test for compound auto fluorescence at 590 nm (red) in HepG2 cell free culture (AID 720684)
Method in brief: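 No cells present: MEM + 10% FBS only. Compound pinned in, red label read (540/590 nm). Activity = fluorescence equivalent to Rose Bengal sodium.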

[13] = qHTS assay to test for compound auto fluorescence at 460 nm (blue) in HepG2 cell free culture (AID 720685); note: potency is the fitted concentration of half-maximal effect
Method in brief: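 Cell-free plates of MEM plus 10% FBS received 23 nL compound or DMSO vehicle; blue-channel (405/460 nm) intensity scored against triamterene as reference fluorophore.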

[14] = qHTS assay to test for compound auto fluorescence at 535 nm (green) in HepG2 cell free culture (AID 720686)
[15] = molecular target: Glucocorticoid receptor (Homo sapiens) (UniProt P04150); test: qHTS assay to identify small molecule agonists of the glucocorticoid receptor (GR) signaling pathway (AID 720691; active = well fitted activation curve with a large enough effect in the signal ratio in the repeat runs, not every such curve was filed as active; the % refers to the signal ratio; note: potency is the fitted concentration of half-maximal effect); conditions: GR-bla HeLa, beta-lactamase reporter ratio, 18 h; activation: at 62.4 µM (top of the series)
Method in brief: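 Steps: seed GR-bla HeLa cells, incubate 4 h at 37 C/5% CO2; pin-transfer DMSO-dissolved compounds; incubate 18 h at 37 C; add LiveBLAzer B/G FRET substrate; after 2 h at room temperature, measure fluorescence.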

[16] = qHTS assay for small molecules that induce genotoxicity in human embryonic kidney cells expressing luciferase-tagged ATAD5 - cell viability (AID 651634; calls by dose curve; note: nearly all actives have a fitted effect of over 25% in size; note: potency is the fitted concentration of half-maximal effect)
Method in brief: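 Cells (HEK293T, luciferase-tagged ATAD5) are seeded at 2,000 per well, dosed with compound or DMSO vehicle, and incubated 15.5 hr at 37C and 5% CO2. CellTiter-Fluor is added for 30 min before fluorescence is measured.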

[17] = qHTS assay for small molecule disruptors of the mitochondrial membrane potential (AID 720635); note: potency is the fitted concentration of half-maximal effect
Method in brief: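 Mitochondrial membrane potential tracked with Mito-MPS dye, red aggregates (ex 540/em 590 nm) against green monomers (ex 490/em 535 nm). Compound treatment 1 hr at 37C, dye 30 min in HepG2.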

[18] = qHTS assay to test for compound auto fluorescence at 590 nm (red) in HEK293 cells (AID 720679)
Method in brief: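 Red autofluorescence, HEK293 cells: 2,000 cells/well; attach 4-5 hr 37C; add 23 nL cpd or DMSO; incubate o/n 37C 5% CO2; read Ex540/Em590; Rose Bengal sodium reference.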

[19] = qHTS assay to test for compound auto fluorescence at 460 nm (blue) in HepG2 cells (AID 720687); note: potency is the fitted concentration of half-maximal effect
Method in brief: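 Blue-channel autofluorescence (Ex/Em 405/460 nm, triamterene-equivalent) was measured after 1 hr compound exposure at 37 C, 5% CO2. Cells were HepG2, plated overnight at 37 C in MEM plus 10% FBS.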

[20] = molecular target: Glucocorticoid receptor (Homo sapiens) (UniProt P04150); test: qHTS assay to identify small molecule antagonists of the glucocorticoid receptor (GR) signaling pathway (AID 720692; active = well fitted inhibition curve with a large enough effect in the signal ratio in the repeat runs, not every such curve was filed as active; the % refers to the signal ratio; note: potency is the fitted concentration of half-maximal effect)
Method in brief: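 Antagonism was scored as loss of dexamethasone-driven (5 nM final) reporter signal in HeLa cells bearing a glucocorticoid response element–beta-lactamase construct, after 18 h compound exposure at 37 C and 2 h FRET substrate loading.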
Tags give direction and shape of the fitted curve or compound fluorescence and quenching.

Sequence of Glucocorticoid receptor (Homo sapiens) (P04150 whole entry, looked up): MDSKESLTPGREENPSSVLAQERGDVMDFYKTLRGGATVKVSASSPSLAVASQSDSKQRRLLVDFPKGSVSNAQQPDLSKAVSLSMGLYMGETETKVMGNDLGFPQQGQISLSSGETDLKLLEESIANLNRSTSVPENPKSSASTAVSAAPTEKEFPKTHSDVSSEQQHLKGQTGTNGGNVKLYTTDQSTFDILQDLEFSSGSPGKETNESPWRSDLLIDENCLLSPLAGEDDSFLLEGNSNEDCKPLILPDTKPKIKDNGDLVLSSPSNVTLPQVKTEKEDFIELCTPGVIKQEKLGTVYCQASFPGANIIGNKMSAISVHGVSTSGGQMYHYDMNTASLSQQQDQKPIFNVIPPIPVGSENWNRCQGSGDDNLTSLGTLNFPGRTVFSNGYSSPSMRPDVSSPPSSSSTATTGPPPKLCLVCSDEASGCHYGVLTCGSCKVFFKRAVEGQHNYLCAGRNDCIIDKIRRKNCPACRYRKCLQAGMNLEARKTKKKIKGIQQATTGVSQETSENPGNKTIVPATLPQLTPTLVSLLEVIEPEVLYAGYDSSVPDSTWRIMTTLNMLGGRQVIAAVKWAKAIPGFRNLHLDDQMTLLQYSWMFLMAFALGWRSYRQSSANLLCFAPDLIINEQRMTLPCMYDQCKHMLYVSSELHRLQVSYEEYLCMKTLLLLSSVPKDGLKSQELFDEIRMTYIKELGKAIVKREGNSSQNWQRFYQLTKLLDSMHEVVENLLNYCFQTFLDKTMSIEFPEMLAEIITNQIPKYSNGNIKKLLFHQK

Row | SMILES | Potency [1] | Potency [2] | Potency [3] | Potency [4] | Potency [5] | Potency [6] | Potency [7] | outcome [8] | Potency [9] | outcome [10] | Potency [11] | Potency [12] | Potency [13] | Potency [14] | Potency [15] | Potency [16] | Potency [17] | Potency [18] | Potency [19] | Potency [20]
1 | Cc1cccc2c1cc1ccc3cccc4ccc2c1c34 | 2.49 µM (active) | inactive | inactive | inactive | inactive | inactive | inactive | inactive | inactive | inactive | inactive | inactive | inactive | inactive | 5.01 µM [fluorescent] (active) |  |  |  |  | 
2 | Oc1cccc(-c2c3nc(c(-c4cccc(O)c4)c4ccc([nH]4)c(-c4cccc(O)c4)c4nc(c(-c5cccc(O)c5)c5ccc2[nH]5)CC4)C=C3)c1 |  | inactive | 9.44 µM (active) | inactive | inactive | inactive | inactive | inactive | inactive | inactive | inactive | inactive |  | inactive |  | 13.3 µM (active) and 11.9 µM (active) | 26.6 µM (active) | inactive | inactive | 
3 | CCCC(c1cc(C(C)(C)C)c(O)cc1C)c1cc(C(C)(C)C)c(O)cc1C |  | inactive | 17.4 µM (active) | 39 µM (active) | inactive | inactive | inactive | inactive | inactive | inactive | inactive | inactive | inactive |  |  | 31 µM (active) | 3.9 µM (active) | inactive | inactive | 
4 | CCCCCCCCCCC=O |  | inactive | inactive | inactive | inactive | inactive | inactive | inactive | inactive | inactive | inactive | inactive | inactive | inactive | inactive | inactive | inactive | inactive | inactive | inactive
5 | C[C@H]1[C@H]2CC[C@H]3[C@@H]4CC=C5C[C@@H](N(C)C)CC[C@]5(C)[C@H]4CC[C@]23CN1C |  | inactive | inactive | inactive | inactive | inactive | inactive | inactive | inactive |  | inactive | inactive | inactive | inactive | inactive | inactive | inactive | inactive | inactive | inactive
6 | CCc1cc(Cc2cc(CC)cc(C(C)(C)C)c2O)c(O)c(C(C)(C)C)c1 |  | inactive | 10.9 µM (active) | inactive | inactive | inactive | inactive | inactive | inactive | inactive | inactive | inactive | inactive | inactive |  | 61.1 µM (active) | 0.864 µM (active) | inactive | inactive | 
7 | Cc1cc(=O)oc2cc(N(C)C)ccc12 | 48.6 µM (active) |  | inactive | inactive | inactive | inactive | 39.8 µM [fluorescent] (active) | inactive | 39.8 µM (active) |  | inactive | inactive | 44.7 µM [fluorescent] (active) | inactive |  |  |  | inactive | 44.7 µM [fluorescent] (active) | 
8 | COc1ccc(C(=O)/C(Br)=C\C(=O)O)cc1 | 10.6 µM (active) and 21.7 µM (active) |  | inactive | inactive | inactive | inactive | inactive | inactive | inactive | inactive | inactive | inactive |  | inactive | inactive |  | inactive | inactive | inactive | inactive
9 | O=c1cccccc1O |  | inactive | inactive | inactive | inactive | inactive | inactive | inactive | inactive | inactive | inactive | inactive | inactive | inactive | inactive | inactive | 3.93 µM (active) | inactive |  | 
10 | O=C(c1ccc(O)cc1O)c1ccc(O)cc1O |  | inactive | inactive | inactive | inactive | inactive | inactive | inactive | inactive | inactive | inactive | inactive | inactive | inactive | inactive | inactive | 12.2 µM (active) and 7.7 µM (active) | inactive | inactive | 24.6 µM (active)
11 | O=C(OCC(COC(=O)c1ccccc1)(COC(=O)c1ccccc1)COC(=O)c1ccccc1)c1ccccc1 |  | inactive | inactive | inactive | inactive | inactive | inactive | inactive | inactive | inactive | inactive | inactive |  | inactive |  | inactive | 3.06 µM (active) | inactive | inactive | 
12 | CN(C)[C@@H]1C(=O)C(C(N)=O)=C(O)[C@@]2(O)C(=O)C3=C(O)c4c(O)ccc(Cl)c4[C@@H](O)[C@H]3C[C@@H]12 |  | inactive | inactive | inactive | inactive | inactive | inactive | inactive | inactive | inactive | inactive | inactive | inactive | inactive | inactive | inactive | inactive | inactive |  | inactive
13 | CCCCc1oc2ccc(NS(C)(=O)=O)cc2c1C(=O)c1ccc(OCCCN(CCCC)CCCC)cc1 |  | inactive | 29.8 µM (active) | 29.8 µM (active) | inactive | inactive | inactive | inactive | inactive |  | inactive | inactive | inactive | inactive |  | 26.6 µM (active) | 9.44 µM (active) | inactive |  | 
